Assay outcomes (PubChem)
HIF-2a inh – blocks HIF-2a reporter activity; AID 624352; actives 0.72% (n = 360,000); 786-0 RCC cells HIF-2a reporter, luciferase luminescence, overnight; inhibition, % at 18.8 µM;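 active = inhibition of the luminescence signal of 40% or more relative to plate controls, in a single-dose primary screen at 18.75 µM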
iPSC survival up – increases survival of single human iPS cells; actives 0.044% (n = 360,000); hiPSC single-cell survival, ATPlite luminescence; 100% = ROCK inhibitor wells, 0% = DMSO; survival enhancement, % at 20 µM; in the data active = survival enhancement above about 18%;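 also: cells exposed to compounds for 16 hours before the ATP read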
KKLEB tox – counter-screen for CF NF-kB inhibitors: cytotoxicity; KKLEB CF airway cells viability, ATPlite luminescence, overnight; hits give low values; cells stimulated with P. aeruginosa culture filtrate; activity change (cytotoxicity), % at 5 µM; actives 0.36% (n = 360,000);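 active = corrected activity change at or below -50% at 5 µM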
LGR2 inh – Drosophila LGR2 receptor signaling inhibition. HEK293 LGR2, CRE-luciferase, bursicon-stimulated, 4 h. actives 0.35% (n = 380,000). inhibition, % at 9.99 µM. AID 720647;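 active = drop in luminescence signal, shown as inhibition above about 50% in the replicate tests, limit read from the data, passing the limit was not always enough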;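 also: agonist challenge used bursicon conditioned medium at about half maximal strength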
TWEAK-Fn14 inh – blocks TWEAK-Fn14 interaction in a reporter cell assay | TWEAK-stimulated Fn14 reporter cells, luciferase luminescence, 8 h | inhibition, % at 10 µM | actives 2% (n = 360,000) | AID 1159606; in the data active = inhibition above about 50%
CF NFkB inh – cystic fibrosis NF-kB activation inhibition | actives 0.86% (n = 360,000) | inhibition, % at 5 µM | KKLEB NF-kB-GFP reporter, PAF-induced, GFP fluorescence overnight;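 active = at least 50% inhibition at 5 µM, scaled per plate between neutral and stimulator controls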;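 also: PAF is a Pseudomonas aeruginosa culture filtrate used as stimulus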
Each line names hits and unclear results; the compound was inactive in the other large screens. This is a sample that favours compounds with a hit; in the whole collection about 2.3% have one here.

CCOC(=O)c1c(C)oc(=O)c(CC)c1O	none
Cc1noc(C)c1NC(=O)N(C)C[C@H]1OCCCC[C@H](C)Oc2ccc(NC(=O)Nc3cccc4ccccc34)cc2C(=O)N([C@H](C)CO)C[C@@H]1C	none (no result: HIF-2a inh, iPSC survival up, KKLEB tox, TWEAK-Fn14 inh, CF NFkB inh)
CCc1ccc(/C=C2\SC(=S)N(CCC(=O)Nc3cc(C)on3)C2=O)cc1	HIF-2a inh 82, TWEAK-Fn14 inh 70
CO[C@H]1C=CO[C@@]2(C)Oc3c(C)c(O)c4c(O)c(c(C=NN5CCN(C)CC5)c(O)c4c3C2=O)NC(=O)C(C)=CC=C[C@H](C)[C@H](O)[C@@H](C)[C@@H](O)[C@@H](C)[C@H](OC(C)=O)[C@@H]1C	none (no result: LGR2 inh)
CC1CCN(Cc2c(C(=O)N/N=C/c3cc(Cl)ccc3O)nnn2-c2nonc2N)CC1	none
Cc1cc(Cl)ccc1OCC(=O)NNC(=O)C1CCN(c2ncnc3sc(C)c(C)c23)CC1	TWEAK-Fn14 inh 82
CN1CCc2c(sc(/N=C/c3cc(Cl)ccc3O)c2C#N)C1	TWEAK-Fn14 inh 64.5
COc1cc(OC)c(NC(=O)c2ccccc2F)cc1Cl	none
Cc1[nH]c(C)c(C(=O)/C=C/c2ccc([N+](=O)[O-])cc2)c1C	TWEAK-Fn14 inh 59.6 (no result: LGR2 inh)
COC(=O)[C@]12CCCCC=C1N(Cc1cccc3ccccc13)C(=O)[C@H](CC(=O)NCCC(C)C)C2	LGR2 inh 64.2 (no result: KKLEB tox, CF NFkB inh)
CCCCCCn1cc(CN2CC(N3CCN(CCO)CC3)CS2(=O)=O)nn1 (configuration not stated)	TWEAK-Fn14 inh 108 (no result: KKLEB tox, CF NFkB inh)
O=C(N/N=C/c1ccc(-c2cccc(C(F)(F)F)c2)o1)c1ccccc1Br	TWEAK-Fn14 inh 59 (no result: LGR2 inh)
COc1ccc(C(=O)/C=C/Sc2nc3ccccc3o2)cc1	TWEAK-Fn14 inh 61, CF NFkB inh 54
O=C(Nc1ccccc1)c1ccc(F)c(S(=O)(=O)N2CCOCC2)c1	none (no result: LGR2 inh)
COc1cc(/C=C2\SC(=O)N(CCN)C2=O)ccc1OS(=O)(=O)c1cc(C)ccc1C	LGR2 inh 81.9
CCCn1c(C)cc(C(=O)Cn2nnc3ccccc3c2=O)c1C	none
CO[C@H]1CN(C)C(=O)c2ccc(NS(C)(=O)=O)cc2OC[C@@H](C)N(C(=O)C2CCOCC2)C[C@@H]1C	none (no result: HIF-2a inh, iPSC survival up, KKLEB tox, TWEAK-Fn14 inh, CF NFkB inh)
Cc1ccc(C)c(C(=O)CN2C(=O)c3ccccc3C2=O)c1	none
C[C@H](CO)N1C[C@H](C)[C@H](CN(C)Cc2ccncc2)OCCCC[C@H](C)Oc2ccc(NC(=O)CCC(F)(F)F)cc2C1=O	none (no result: HIF-2a inh, iPSC survival up, KKLEB tox, TWEAK-Fn14 inh, CF NFkB inh)
CCNc1nc(NCC)n2c(SC(C(=O)Nc3cc(Cl)cc(Cl)c3)c3ccccc3)nnc2n1 (configuration not stated)	TWEAK-Fn14 inh 66.6
O=C(Cc1ccccc1)N[C@H]1CC[C@@H](CC(=O)N2CCOCC2)O[C@H]1CO	none (no result: HIF-2a inh, iPSC survival up, KKLEB tox, TWEAK-Fn14 inh, CF NFkB inh)
C[C@]12CCC(=O)C=C1[C@H](O)C[C@@H]1[C@@H]2[C@@H](O)C[C@@]2(C)[C@H]1CC[C@]2(O)C(=O)CO	none
Cc1cc(O)c(C(=O)/C=C/c2ccc(Cl)cc2)c(=O)o1	none
CO[C@H]1CN(C)C(=O)c2ccc(NS(C)(=O)=O)cc2OC[C@H](C)N(C(=O)C2CCCC2)C[C@H]1C	none (no result: HIF-2a inh, iPSC survival up, KKLEB tox, TWEAK-Fn14 inh, CF NFkB inh)
C[C@@H]1CN([C@H](C)CO)S(=O)(=O)c2ccc(C#C[C@@H](C)O)cc2O[C@H]1CN(C)C(=O)Nc1ccccc1	none (no result: HIF-2a inh, iPSC survival up, KKLEB tox, TWEAK-Fn14 inh, CF NFkB inh)
O=C(Nc1nc(-c2ccc(Cl)cc2)cs1)NC1CCCCC1	TWEAK-Fn14 inh 68.0
COc1cccc(CN2C[C@@H](C)[C@H](OC)CN(C)C(=O)c3ccc(NS(=O)(=O)c4cn(C)cn4)cc3OC[C@H]2C)c1	none (no result: HIF-2a inh, iPSC survival up, KKLEB tox, TWEAK-Fn14 inh, CF NFkB inh)
COC(=O)c1ccc(CSc2nnc(NC(=O)C3CC(=O)N(c4ccc5c(c4)OCCO5)C3)s2)cc1 (configuration not stated)	TWEAK-Fn14 inh 54
O=C(Nc1ccc(F)cc1)NC1(C(=O)NCc2ccco2)CCCCC1	KKLEB tox -79 (no result: LGR2 inh)
CC(=O)N1CCc2cc(S(=O)(=O)C(C)CC(=O)NCc3ccco3)ccc21 (configuration not stated)	LGR2 inh 56.4
Cc1cc(C(C)(C)C)cc(S(=O)(=O)NCCO)c1C	TWEAK-Fn14 inh 85 (no result: LGR2 inh)
Cc1cccc(-n2ncc3c(N(CCO)CCO)ncnc32)c1	TWEAK-Fn14 inh 88 (no result: LGR2 inh)
Cc1noc(C)c1S(=O)(=O)Nc1ccc2c(c1)C(=O)N([C@H](C)CO)C[C@@H](C)[C@H](CN(C)C(=O)Nc1ccc(F)cc1)O2	none (no result: HIF-2a inh, iPSC survival up, KKLEB tox, TWEAK-Fn14 inh, CF NFkB inh)
Cc1cc(N)n2ncc(-c3ccccc3)c2n1	none (no result: LGR2 inh)
Cc1cccc(-c2cc(C(=O)Nc3sc(C)c(C)c3C(N)=O)c3ccccc3n2)c1	none (no result: LGR2 inh)
C=C(C)COc1ccc2c(c1)CCC1C2CCC2(C)C(=O)C(=NO)CC12 (configuration not stated)	CF NFkB inh 63.6
COc1ccccc1-c1noc(-c2cccs2)n1	none
CN1c2ccc(-c3ccccc3)cc2[C@H]2[C@H](CCN2C(=O)CN2CCOCC2)[C@H]1CO	none (no result: HIF-2a inh, iPSC survival up, KKLEB tox, TWEAK-Fn14 inh, CF NFkB inh)
COc1ccc(N2CCN(C(=O)CSc3nnc4n3C(C)(C)Cc3ccccc3-4)CC2)cc1	none (no result: LGR2 inh)
OCC1OC(n2ccc3c(NO)ncnc32)C(O)C1O (configuration not stated)	KKLEB tox -92, LGR2 inh 92, TWEAK-Fn14 inh 82, CF NFkB inh 86
COc1cccc(NC(=O)Nc2nc(SC)ns2)c1	TWEAK-Fn14 inh 56.1
O=C(C[C@H]1CC[C@H](NC(=O)c2cnccn2)[C@H](CO)O1)NCc1ccccc1F	none (no result: HIF-2a inh, iPSC survival up, KKLEB tox, TWEAK-Fn14 inh, CF NFkB inh)
CC(=O)c1c(C)[nH]c(C(=O)Nc2nc(-c3ccc(-c4ccccc4)cc3)cs2)c1C	LGR2 inh 91.0, TWEAK-Fn14 inh 97.6, CF NFkB inh 77.5
C[C@H](CO)N1C[C@H](C)[C@@H](CN(C)C(=O)C2CCCCC2)Oc2cc(C#CC3CC3)ccc2S1(=O)=O	none (no result: HIF-2a inh, iPSC survival up, KKLEB tox, TWEAK-Fn14 inh, CF NFkB inh)
O=C(c1ccccc1)c1cnc(-c2ccc(Cl)cc2)s1	TWEAK-Fn14 inh 62 (no result: LGR2 inh)
COc1ccc(CN(C)C(=O)CCl)cc1	none
C/C(N=Nc1nc2ccccc2s1)=N\Nc1ccccc1O	TWEAK-Fn14 inh 80
CCCCC(CCC(=O)O)(C(=O)OCC)c1csc(N)n1 (configuration not stated)	TWEAK-Fn14 inh 73 (no result: LGR2 inh)
C=Cc1ncc(OC)c2c1[nH]c1ccccc12	KKLEB tox -53.9 (no result: LGR2 inh)
CC1=NOC(=O)/C1=C\c1ccc(-c2ccccc2Br)o1	HIF-2a inh 49, TWEAK-Fn14 inh 96, CF NFkB inh 58 (no result: LGR2 inh)
CO[C@H]1CN(C)C(=O)c2ccc(NC(C)=O)cc2OC[C@@H](C)N(C(=O)c2ccccc2)C[C@@H]1C	none (no result: HIF-2a inh, iPSC survival up, KKLEB tox, TWEAK-Fn14 inh, CF NFkB inh)
O=C(c1ccncc1)N1C[C@@H]2[C@H](c3ccccc31)[C@H](CO)N2C(=O)c1ccccn1	none (no result: HIF-2a inh, iPSC survival up, KKLEB tox, TWEAK-Fn14 inh, CF NFkB inh)
CO[C@H]1CN(C)C(=O)c2ccc(NC(=O)Nc3ccc(Cl)cc3)cc2OC[C@H](C)NC[C@@H]1C	none (no result: HIF-2a inh, iPSC survival up, KKLEB tox, TWEAK-Fn14 inh, CF NFkB inh)
N/C(=N\OC(=O)COc1ccc(Cl)cc1Cl)c1ccccn1	LGR2 inh inconclusive, TWEAK-Fn14 inh 55.7
